Mtb UGM inh: M. tuberculosis UGM enzyme inhibitors, primary screen, biochemical, fluorescence polarization, single point; inhibition, % at 10 µM; 0.06% of 320,000 active; purified UGM, fluorescence polarization probe displacement; in the data active = inhibition above about 10%, passing the limit was not always enough; inconclusive = no clear call, values can overlap the other calls
Target sequence (P9WIQ1 whole entry, looked up): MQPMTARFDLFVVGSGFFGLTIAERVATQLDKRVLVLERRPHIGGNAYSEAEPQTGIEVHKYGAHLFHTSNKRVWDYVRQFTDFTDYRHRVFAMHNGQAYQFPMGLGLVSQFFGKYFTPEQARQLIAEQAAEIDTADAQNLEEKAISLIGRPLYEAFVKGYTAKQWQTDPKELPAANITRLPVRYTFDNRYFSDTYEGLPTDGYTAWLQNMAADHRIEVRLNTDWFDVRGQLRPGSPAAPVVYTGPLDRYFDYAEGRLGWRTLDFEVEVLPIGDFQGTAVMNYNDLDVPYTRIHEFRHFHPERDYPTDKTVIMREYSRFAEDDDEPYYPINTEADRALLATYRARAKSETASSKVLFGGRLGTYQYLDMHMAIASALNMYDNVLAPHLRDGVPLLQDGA
FBA Mtb inh: Mtb FBA enzyme inhibitors, primary screen, biochemical, fluorescence, strain H37Rv; Fructose-bisphosphate aldolase (Mycobacterium tuberculosis (strain ATCC 25618 / H37Rv)), …; purified M. tuberculosis FBA, fluorescence read-out; inhibition, % at 1 µM; 2.3% of 360,000 active; AID 588726, 2011; in the data active = inhibition above about 27%;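 also: 0% = vehicle and 100% = reference inhibitor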
Mtb bLac sens: beta-lactam sensitization of Mtb H37Rv, H37Rv; M. tuberculosis H37Rv growth with meropenem, percent inhibition; inhibition, % at 25 µM; 0.27% of 330,000 active; AID 434955, 2010; call rule not given here;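 also: growth measured after seven days incubation then overnight dye step; 0% = bacteria only wells and 100% = bacteria with antibiotic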
Rv3671c protease: Rv3671c serine protease inhibitors, primary screen, biochemical, fluorescence polarization, M. tuberculosis H37Rv. P9WHR9. inhibition, % at 5.96 µM. 0.048% of 320,000 active; in the data active = inhibition above about 38%;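 also: extracellular domain of Rv3671c used as enzyme; 0% = enzyme with DMSO and 100% = no enzyme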
GDH-TPI inh: GDH-TPI coupling enzyme inhibitors, primary screen, artefact control for M. tuberculosis FBA inhibitor project, biochemical, absorbance, full deck; GDH-TPI coupled enzyme counterscreen, NADH absorbance; inhibition, % at 4.8 µM; 1.2% of 360,000 active; in the data active = inhibition above about 30%;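 also: 0% = DMSO wells and 100% = wells lacking the enzyme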
Active calls of the source: *; ? = inconclusive; . = not tested or not shown; + = active, no number. Shown are actives, neighbours in structure and some others; about 3.5% of the full set was active somewhere.

SMILES | Mtb UGM inh | FBA Mtb inh | Mtb bLac sens | Rv3671c protease | GDH-TPI inh
COC(=O)c1sc(NC(=O)c2ccc(C)o2)nc1C | -0.5 | 0.5 | -1.0 | 7.5 | 34.7*
C=CCNc1oc(-c2ccc(OCC)cc2)nc1C#N | -1.6 | 128.5* | -1.4 | 2.1 | 17.5
O=c1nc(/C=C/c2ccc(Cl)cc2Cl)cc(C(F)(F)F)[nH]1 | -2.4 | 2.3 | 67.9 | . | 41.4*
O=c1[nH]c2cc3c(cc2cc1C(c1nnnn1C1CCCCC1)N1CCSCC1)OCCO3 (stereo not drawn) | -0.4 | 28.2* | -4.7 | 2.8 | 20.4
CCOc1ccc(-c2nc(C#N)c(NCC3CCCO3)o2)cc1 (stereo not drawn) | 1.4 | 177.2* | 18.8 | 0.6 | 22.5
Cn1cc(CN2CCC(Oc3ccc(C(=O)N4CCCCC4)cc3)CC2)cn1 | 0.4 | -1.8 | -6.9 | -3.2 | -0.3
CC(C)OCCCn1c(=N)c(S(=O)(=O)c2ccccc2)cc2c(=O)n3ccccc3nc21 | -0.6 | 12.9 | 8.5 | 1.6 | 13.4
Cc1c(C(=O)/C=C/N(C)C)nnn1-c1ccc(Cl)c(Cl)c1 | -1.4 | -2.5 | 5.8 | -5.4 | 42.4*
O=C1NC(=O)N(c2ccccc2)C(=O)/C1=C\c1ccc2c3c(cccc13)CC2 | -1.5 | . | 7.9 | -16.2 | .
O=C(COc1cc2oc(=O)c3c(c2cc1Cl)CCCC3)NCc1cccnc1 | 3.2 | 2.4 | -1.4 | -7.5 | 0.4
N=c1c(C(=O)NCc2ccco2)cc2c(=O)n3ccccc3nc2n1Cc1ccccc1 | -0.8 | 162.8* | -9.9 | 5.7 | 15.4
COc1cc(/C=N/NC(=O)c2cccc(N3CCCC3=O)c2)ccc1O | -0.6 | 0.2 | -9.3 | 1.2 | 39.6*
CC(NS(=O)(=O)/C=C/c1ccccc1)C(=O)NCCc1ccc(S(N)(=O)=O)cc1 (stereo not drawn) | . | -1.1 | 7.2 | 3.1 | -1.2
CN=C1CC(SC)=C1c1ccc(C)cc1 | 0.9 | -1.8 | -0.2 | 7.4 | 6.1
COc1ccc(OC)c(/C=C2\Oc3cc(OCC(=O)N4CCC[C@H]4C(=O)O)ccc3C2=O)c1 | 12.4* | -9.6 | -3.9 | 1.8 | 23.6
Cc1ccc(C=NNC(=O)c2cc(-c3cccnc3)nc3ccccc23)o1 | -0.9 | -0.3 | -0.1 | -1.4 | 34.4*
CC(=O)N(c1ccccc1)C(C(=O)c1ccccc1)c1ccccc1 (stereo not drawn) | . | 2.0 | . | . | 5.3
Cc1c(C)c2cc(Cl)c(O)c(CN(C)C)c2oc1=O | 1.5 | + | -4.9 | 8.7 | 14.7
CCc1nc2sc3ccccc3c(=O)c2c(=O)n1Cc1ccc(OC)cc1 | 0.3 | -2.8 | 94.2 | -3.9 | 33.8*
CN1C=CC(=O)[C@@H](O)[C@H]1c1ccccc1Br | . | -0.9 | . | . | 12.3
CCN1CCC(CNCc2cn(-c3ccc(OC)cc3)nc2-c2ccccc2Cl)C1 (stereo not drawn) | 0.3 | -2.9 | -6.1 | -1.8 | 10.4
CCOC(=O)Nc1ccc2c(CN3C(=O)NC4(CCCC4)C3=O)cc(=O)oc2c1 | . | + | . | . | 22.8
COc1cc(C(=O)OCC(=O)NCc2ccc(F)cc2)ccc1OCC(C)C | 1.1 | -0.7 | -6.6 | 2.7 | 7.1
O=S(=O)(/C=C/c1ccccc1)N1CCOCC1 | 0.4 | 0.7 | -2.9 | 2.5 | 8.1
COc1ccc(N2CCN(C(=O)C3CCN(S(=O)(=O)c4c(C)noc4/C=C/N(C)C)CC3)CC2)cc1 | -6.9 | -1.2 | -6.1 | -4.3 | 43.6*
SMILES | Mtb UGM inh | FBA Mtb inh | Mtb bLac sens | Rv3671c protease | GDH-TPI inh
CCCn1c(=N)c(C(=O)NC2CCCC2)cc2c(=O)n3cccc(C)c3nc21 | -0.7 | + | -11.5 | -6.0 | 7.3
C=CC[N+]1(CC(=O)NCc2ccc(NC(C)=O)cc2)CCOCC1 | 0.8 | -4.3 | -4.2 | 3.7 | 2.0
CC(=O)Nc1ccc2nc(NC(=O)COc3ccc([N+](=O)[O-])cc3)sc2c1 | 0.4 | 1.8 | 4.0 | 0.3 | 7.3
COc1ccc(/C=N/N=C2/NC(=O)C(CC(=O)NC(N)=O)S2)cc1 (stereo not drawn) | 1.7 | 0.7 | -3.7 | 1.6 | 26.5
Cc1cc(=O)oc2cc3c(cc12)OCO3 | -1.7 | + | -3.0 | -5.4 | 20.0
CCC1(C)Cc2ccccc2-c2nc(NCCO)n(-c3ccccc3)c(=O)c21 (stereo not drawn) | 0.6 | 176.1* | -19.1 | -1.4 | 13.5
NC(=O)c1cc2c(s1)-c1cc(Cl)ccc1SC2 | -1.0 | 1.1 | 76.1 | -8.7 | -3.4
Cc1c(C(=O)N2CCC(C)CC2)sc2ncnc(N(C)c3ccccc3)c12 | -5.4 | 0.2 | -3.9 | 0.7 | 34.8*
CC1(C)Cc2nc(NCCCO)c(C#N)cc2CO1 | 1.8 | 112.2* | -4.1 | -1.9 | 5.0
CCCc1cc(=O)oc2c(C)c(OCC(=O)N3C[C@H]4C[C@@H](C3)c3cccc(=O)n3C4)ccc12 | -2.4 | 8.6 | -2.9 | 3.2 | 20.6

High-throughput results from PubChem.
